Screening results from PubChem.
NadD block: inhibitors of S. aureus NadD, primary screen, biochemical, colorimetric, uHTS | Nicotinate-nucleotide adenylyltransferase NadD (Staphylococcus aureus N315) | purified NadD enzyme, colorimetric absorbance read-out | inhibition, % at 20 µM | hit rate 0.78% among 360,000 | AID 602399, 2012; in the data active means inhibition above about 26%
MPTP block: mitochondrial permeability transition pore inhibitors, primary screen, biochemical, isolated mouse mitochondria, absorbance | hit rate 1.4% among 360,000 | Ca2+ swelling absorbance, 30 min | inhibition, % at 10 µM;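 active means inhibition of 50% or more, scaled per plate between neutral and stimulator controls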;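 further: 0% = DMSO wells given calcium and 100% = 1 mM EGTA wells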
aDG glyco up: activators of alpha-DG glycosylation, primary screen, uHTS, Pro5-aDG cells, AlphaScreen; alpha-DG glycosylation AlphaScreen (IIH6); 0% Pro5, 100% B10-LARGE cell signal; activation, % at 10 µM; hit rate 0.22% among 360,000;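 active means activation of at least 8% versus controls, or a plate z-score of at least 8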;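 further: Pro5 are CHO cells carrying HIG-tagged alpha-DG that lacks glycosylation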
TAG inh: inhibitors of triacylglycerol accumulation, primary screen, cell-based, uHTS, fluorescence, H9c2; hit rate 0.66% among 230,000; inhibition, % at 12.5 µM; H9c2 cells, Nile Red lipid (TAG) fluorescence; cells loaded with 200 µM oleic acid;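 active means pattern-corrected inhibition of lipid staining of at least 50% with the nuclear-stain viability signal not falling by more than 50%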;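 further: 0% = DMSO wells and 100% = triacsin C control wells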
Rh123 counter: fluorescence retest of MPTP screen hits in isolated mitochondria, single concentration. shares compounds with MPTP block. membrane potential, Rhodamine 123 fluorescence. inhibition, % at 10 µM. hit rate 78% among 5,000; in the data active means inhibition above about 22%;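 further: 0% = DMSO vehicle and 100% = positive control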
MPTP abs DR: mitochondrial permeability transition pore inhibitors, dose response, biochemical, absorbance, uHTS hits | AID 651561, 2012 | IC50, µM | hit rate 58% among 780 | shares compounds with MPTP block | isolated mitochondria swelling; in the data active means IC50 below about 20 µM
MPTP counter DR: fluorescent counter-screen in isolated mitochondria, dose response, counter-screen for MPTP inhibitor project, biochemical, fluorescence, uHTS hits; shares compounds with MPTP block; isolated mitochondria counterscreen, fluorescence read-out; IC50, µM; hit rate 49% among 780; AID 651564, 2012; in the data active means IC50 below about 80 µM
Active calls of the source: *; i = inactive; x = no result shown. Most compounds without a hit are left out; they make up all but 2.7% or so of the library.

SMILES	NadD block	MPTP block	aDG glyco up	TAG inh	Rh123 counter	others
CCC(=O)N/N=C/c1ccc(-c2ccc([N+](=O)[O-])cc2)o1	-7	0	0	-1	x
COc1cc(NC(=O)COC(=O)CNC(=O)C2CCCCC2)cc(OC)c1	1	-2	0	-1	x
Cc1nc2sccn2c1-c1csc(NCc2ccccc2)n1	-5	58*	5.9*	x	67*
CCN=c1scc(-c2ccccc2)n1/N=C/c1ccccn1	1	66*	1	23	46*
CCN(C)C1CN(Cc2cn(Cc3cccc(Cl)c3)nn2)S(=O)(=O)C1 (configuration not stated)	-1	0	0	x	x
CC1CN(C)C(C)CC1OC(=O)C(c1ccccc1)c1ccccc1 (configuration not stated)	-11	1	0	14	x
COc1ccc(-c2nc3cccc(C)n3c2NCC2CCCO2)cc1O (configuration not stated)	-5	-1	0	0	x
Cn1c(N=Nc2ccccc2)nc2ccccc21	-4	-1	2	x	x
COc1ccc(NC(=O)Nc2cc(C)ccc2F)cc1	-1	0	0	x	x
Cc1cc(Cl)n2c(nc3cc(F)c(F)cc32)c1C#N	0	95*	0	88	91*
CCOc1cc(NC(=S)Nc2ccccc2)c(OCC)cc1NC(=O)c1ccc(OC)cc1	9	-2	0	x	x
Nc1cccc([N+](=O)[O-])c1	2	0	0	-7	x
CCCCC(CC)CN1CN(CC(CC)CCCC)CC(C)(N)C1 (configuration not stated)	-11	10	2	-20	x
COc1ccc(CNC(=O)C(=O)NCC2OCCCN2S(=O)(=O)c2cccs2)cc1 (configuration not stated)	1	0	0	10	x
CC[n+]1c(C)sc2c3ccsc3ccc21	10	0	0	x	x
Cc1ccc(CN2CCSc3ccc(C(=O)NC4CCN(Cc5ccccc5)CC4)cc32)cc1	9	2	4	24	x
COc1ccc(C=NNc2ccc([N+](=O)[O-])cc2S(=O)(=O)Nc2ccccc2C(=O)O)cc1OC	16	60*	0	2	37*
CC1(C(=O)NS(=O)(=O)C2CC2)CCCN(C(=O)COCc2ccccc2)C1 (configuration not stated)	0	1	0	-10	x
Cc1cc(C)c(NC(=O)CCCCCNC2CCCCC2)c(C)c1	-2	-2	0	4	x
O=S(=O)(NCCN1CCOCC1)c1ccc(Oc2ccccc2Cl)cc1	-1	75*	0	x	35*
Cc1cc(C)nc(SCC(=O)Nc2ccnc3ccccc23)n1	0	97*	7	-42	98*
O=C(NCCc1ccccc1)Nc1cccc(Cl)c1	2	97*	1	x	88*
O=C(COc1ccc2c(-c3ccccc3)cc(=O)oc2c1)Nc1cccnc1	3	85*	1	x	87*
O=C(NC(=S)Nc1nc2c(s1)CSc1ccccc1-2)c1ccccc1	1	95*	0	x	91*
CC1CN(CCOc2ccccc2C(C)C)CC(C)O1 (configuration not stated)	-8	0	0	x	x
SMILES	NadD block	MPTP block	aDG glyco up	TAG inh	Rh123 counter	others
Fc1cc(F)c(C2SCCN2C(=S)Nc2cccc(C(F)(F)F)c2)c(F)c1 (configuration not stated)	-9	74*	0	3	93*
Cc1ccc2c(c1)CC1(CN2C)C(=O)OC2(CCCCC2)OC1=O	3	2	0	-5	x
CCNC(=O)C1(C)CCN(C(=O)C(c2ccccc2)c2ccccc2)C1 (configuration not stated)	-1	-1	0	-7	x
COc1cc(NS(=O)(=O)c2ccc(C)cc2C)cc(OC)c1OC	-3	84*	3	-14	72*
CCOC(=O)c1cc(-c2ccccc2)sc1NC(=O)C(C)OC(=O)c1cccc(S(=O)(=O)N(C)C)c1 (configuration not stated)	5	4	0	x	x
COC(=O)c1cnc(Nc2nc(C(N)c3ccccc3Cl)cs2)nc1C(F)(F)F (configuration not stated)	3	3	2	4	x
O=C(c1cc(Cl)ccc1O)N1CCN(S(=O)(=O)Cc2ccccc2)CC1	2	-3	0	4	x
Cc1ccc(OCC(=O)Nc2ccc3c(c2)C(=O)NC3=O)cc1	-27	0	1	-5	x
COc1ccc(NC(=S)NC(NC(=O)/C=C/c2ccccc2)C(Cl)(Cl)Cl)cc1 (configuration not stated)	9	96*	1	14	65*
O=C(N/N=C\c1ccc(Sc2ccccn2)o1)c1cccc(F)c1	-3	-2	0	-104	x
Cc1nc2ccccc2n1Cc1ccc(Cl)cc1	4	94*	1	-43	96*
Cc1cc(Nc2cccc(F)c2)nc(NCc2ccccc2)n1	-5	92*	1	x	73*
CCOc1ccccc1CN1CCCC(C(=O)Nc2cccc(-n3cccn3)c2)C1 (configuration not stated)	0	58*	0	x	9	MPTP abs DR=6.8*;MPTP counter DR=18*
CC[n+]1c(/C=C/c2ccc(OC(C)=O)c(OC)c2)ccc2ccccc21	18	20	0	x	x
Clc1ccc(CONc2ncnc3nonc23)c(Cl)c1	-9	56*	0	5	96*
Cc1ccc(-n2cc3c(-c4cccc(Br)c4)nnc(C)c3n2)cc1	19	54*	0	x	2	MPTP abs DR=i;MPTP counter DR=29*
CN(O)C(=O)Nc1ccc([N+](=O)[O-])cc1	-2	83*	0	-10	96*
CCOc1ccc(NC(=S)NNC(=S)Nc2cccc(C(F)(F)F)c2)cc1	4	80*	0	-39	57*
Cc1onc(-c2ccccc2)c1C(=O)NC(=S)NNC(=O)c1ccc(O)cc1O	0	-3	0	x	x
Cc1nc(Nc2ccc(Cl)c(Cl)c2)sc1C(=O)Nc1ccccc1	3	82*	7	x	64*
O=C(Cc1cccs1)Nc1cccc(-c2nc3cc4ccccc4cc3[nH]2)c1	19	90*	0	x	37*
